Experimental data: PubChem BioAssay (NCATS)
Records with an inconclusive call do not appear. Calls of active or inactive are those of the source. Unless noted, calls follow the shape of the dose curve; as a rule, active = well fitted curve in the direction sought with a large enough effect; inconclusive = small, poorly fitted or top-dose-only effect, or another doubt; inactive = no such curve, though single readings can be large; an effect the other way counts as inactive or inconclusive.

Legend:
[1] = target: DNA repair nuclease/redox regulator APEX1 (Homo sapiens) (UniProt P27695); test: qHTS Validation Assay for Inhibitors of the Human Apurinic/apyrimidinic Endonuclease 1 (APE1) (AID 1705;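 also: TAMRA fluorescence gain over two minutes as APE1 cuts a quenched THF abasic duplex; series mostly up to about 57 µM; % is scaled to controls: 0 for no effect and ±100 for the full control effect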)
DNA repair nuclease/redox regulator APEX1 (Homo sapiens), sequence (P27695 whole entry, looked up): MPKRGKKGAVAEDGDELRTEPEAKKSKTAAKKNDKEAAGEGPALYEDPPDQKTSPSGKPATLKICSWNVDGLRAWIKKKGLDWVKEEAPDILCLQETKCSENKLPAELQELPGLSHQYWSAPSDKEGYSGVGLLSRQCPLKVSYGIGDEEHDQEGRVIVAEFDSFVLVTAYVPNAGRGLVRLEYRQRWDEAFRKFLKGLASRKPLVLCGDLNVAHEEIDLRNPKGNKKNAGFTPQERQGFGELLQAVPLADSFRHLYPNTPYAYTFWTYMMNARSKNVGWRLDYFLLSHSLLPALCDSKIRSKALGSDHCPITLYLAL
Outline: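 qHTS, 1536-well. APE1 + cpd 15 min RT → 50 nM TAMRA/BHQ-2 THF-abasic dsDNA substrate → kinetic fluorescence, 3 reads/60 s; delta(read3−read1) = reaction progress. No-enzyme buffer = negative control.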

[2] = Counterscreen for APE1 Inhibitors: Fluorescent Dye Displacement Validation Assay (AID 1707);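 also: plate controls were ThO with dsDNA and no compound for no effect and ThO without dsDNA for full effect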
Outline: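 Endpoint fluorescence read at 480 nm excitation / 540 nm emission; DNA-binding compounds lower signal by displacing 250 nM Thiazole Orange from 50 nM dsDNA containing a tetrahydrofuran abasic site, Tris-HCl pH7.5 buffer with NaCl and MgCl2.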

[3] = target: Endonuclease 4 (Escherichia coli (strain K12)) (UniProt P0A6C1); test: Counterscreen for APE1 Inhibitors: qHTS Validation Assay for Inhibitors of Endonuclease IV (AID 1708); also: % is scaled to controls: 0 for no effect and ±100 for the full control effect
Outline: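 Incision of a double-stranded 50 nM TAMRA/BHQ-2 abasic substrate was followed kinetically (525/598 nm, reads every 60 s) after 15 min enzyme–compound preincubation with 2 nM EndoIV in pH 7.5 Tris buffer with MgCl2, DTT and Tween-20; concentration-response format.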

[4] = qHTS for differential inhibitors of proliferation of Plasmodium falciparum line GB4 (AID 1816); settings: Potency: Plasmodium falciparum GB4 proliferation inhibition;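 also: parasite growth measured after 72 h incubation; 0% = vehicle DMSO and -100% = reference inhibitor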
[5] = qHTS for differential inhibitors of proliferation of Plasmodium falciparum line 3D7 (AID 1876);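 also: parasite growth measured after three days of culture; 0% = vehicle wells and -100% = reference inhibitor wells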
[6] = qHTS for differential inhibitors of proliferation of Plasmodium falciparum line D10 (AID 1877);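 also: parasites grown with compound for 72 h before DNA staining; plate controls were vehicle wells for no effect and reference inhibitor wells for full effect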
[7] = qHTS for differential inhibitors of proliferation of Plasmodium falciparum line Dd2 (AID 1882); settings: Potency: Plasmodium falciparum Dd2 proliferation inhibition;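 also: series mostly up to about 29 µM; plate controls were DMSO vehicle for no effect and 0.29 µM artemisinin for full effect; nearly all actives have a fitted effect of over 65% in size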
Outline: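 SYBR Green DNA fluorescence (ex 485, em 535 nm) after overnight lysis quantifies parasite growth; compound exposure lasted 72 h at 37 C on infected red cells at 2.5% hematocrit, 0.3% parasitemia (final). Artemisinin 0.29 uM and vehicle wells define normalization.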

[8] = qHTS for differential inhibitors of proliferation of Plasmodium falciparum line W2 (AID 1883); settings: Potency: Plasmodium falciparum W2 proliferation inhibition;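 also: parasites grown with compound for 72 h before lysis and staining; 0% = vehicle wells and -100% = control inhibitor wells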
[9] = qHTS for differential inhibitors of proliferation of Plasmodium falciparum line HB3 (AID 1886); settings: Potency: Plasmodium falciparum HB3 proliferation inhibition;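 also: parasites grown with compound for 72 h before SYBR Green readout; plate controls were vehicle for no effect and reference inhibitor for full effect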
[10] = qHTS Assay for Modulators of Human Peripheral Myelin Protein 22 (PMP22) Expression/Activity (AID 1967; active = well fitted curve in the direction sought with a large enough effect in the signal ratio; the % refers to the signal ratio;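 also: 0% = untreated cells and 100% end not stated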)
Outline: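 Luminescence ratio of Pmp22 promoter-driven green luciferase to EF-alpha-driven red luciferase, in engineered mouse MSC80 Schwann cells, served as read-out. Compounds were incubated 24h; untreated cells defined 0% Activity; curves were classified by r2, magnitude and activity.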

[11] = target: Ferritin light chain (Equus caballus) (UniProt P02791); test: qHTS Validation Assay for Identification of Novel General Anesthetics (AID 2323); also: series mostly up to about 77 µM; % is scaled to controls: 0 for no effect and ±100 for the full control effect
Ferritin light chain (Equus caballus), sequence (P02791 2-175 limits assumed): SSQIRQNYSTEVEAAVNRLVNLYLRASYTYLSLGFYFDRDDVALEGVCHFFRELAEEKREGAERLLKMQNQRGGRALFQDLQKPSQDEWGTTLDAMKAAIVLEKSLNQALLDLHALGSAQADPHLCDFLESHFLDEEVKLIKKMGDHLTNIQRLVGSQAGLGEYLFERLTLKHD
Outline: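 Fluorescence at 535 nm (excitation 380 nm) reported loss of 1-AMA binding to horse-spleen apoferritin (10 uM) in PBS with 50% saturated 1-aminoanthracene, after 10 min room-temperature incubation with compound; values from Hill fits of normalized response.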

[12] = target: ATP-dependent DNA helicase Q1 (Homo sapiens) (UniProt P46063); test: qHTS Validation Assay for Inhibitors of RecQ-Like Dna Helicase 1 (RECQ1) (AID 2353);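 also: plate controls were DMSO vehicle for no effect and enzyme-free control for full effect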
ATP-dependent DNA helicase Q1 (Homo sapiens), sequence (P46063 whole entry, looked up): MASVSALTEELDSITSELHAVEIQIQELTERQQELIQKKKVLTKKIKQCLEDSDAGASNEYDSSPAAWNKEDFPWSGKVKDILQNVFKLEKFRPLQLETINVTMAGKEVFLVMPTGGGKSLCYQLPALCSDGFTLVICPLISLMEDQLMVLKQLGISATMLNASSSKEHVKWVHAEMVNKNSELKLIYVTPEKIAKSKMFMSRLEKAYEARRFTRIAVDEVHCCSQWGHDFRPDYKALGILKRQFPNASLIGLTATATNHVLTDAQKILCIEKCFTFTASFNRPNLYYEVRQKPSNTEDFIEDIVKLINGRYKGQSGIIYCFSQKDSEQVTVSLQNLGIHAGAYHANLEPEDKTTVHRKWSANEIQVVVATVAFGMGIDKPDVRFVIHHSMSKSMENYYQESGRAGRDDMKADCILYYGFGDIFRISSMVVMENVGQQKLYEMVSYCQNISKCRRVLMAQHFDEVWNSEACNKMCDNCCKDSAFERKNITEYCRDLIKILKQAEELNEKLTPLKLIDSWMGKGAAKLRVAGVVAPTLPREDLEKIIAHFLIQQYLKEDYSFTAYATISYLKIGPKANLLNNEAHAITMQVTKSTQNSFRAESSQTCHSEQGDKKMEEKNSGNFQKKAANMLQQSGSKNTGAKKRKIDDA
Outline: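 RECQ1T1 50 nM; forked duplex (20 bp + 30-nt ss tails) 200 nM, ATP 2 mM final; pH 8.0, 2 mM MgCl2, 2.5 ug/ml poly(dI-dC); 15 min compound preincubation; discontinuous kinetic read over 2 h at RT.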

[13] = Validation screen for small molecules that induce DNA re-replication in MCF 10A normal breast cells (AID 463097); also: 0% is about no effect; nearly all actives have a fitted effect of over 60% in size
Outline: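 Image-based qHTS: normal breast cells are incubated with compound for 48 hr, stained with Hoechst, and scanned for total nuclear fluorescence. Compounds raising the fraction of nuclei with elevated DNA content count as re-replication inducers.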

[14] = Quantitative high throughput screen for delayed death inhibitors of the malarial parasite plastid, 96 hour incubation (AID 488745);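 also: luciferase-expressing P. falciparum in erythrocytes at 2% hematocrit and 0.1% parasitemia; series mostly up to about 29 µM; % is scaled to controls: 0 for no effect and ±100 for the full control effect; nearly all actives have a fitted effect of over 70% in size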
Outline: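 Readout is firefly luciferase luminescence from an integrated reporter in P. falciparum; lower signal marks inhibited growth. Cultures at 2% hematocrit and 0.1% parasitemia were treated with compound across two generations (96 h, 37 C, 5% CO2).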

[15] = target: M-phase phosphoprotein 8 (Homo sapiens) (UniProt Q99549); test: qHTS Validation Assay for Inhibitors for MPP8 Chromodomain Interactions with Methylated Histone Tails (AID 488949);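 also: 50 nM MPP8 with 50 nM peptide preformed then compounds added for 30 min; AlphaScreen signal from MPP8 chromodomain bound to biotinylated H3K9me3 peptide; top concentration of the series differs between compounds; % is scaled to controls: 0 for no effect and ±100 for the full control effect; nearly all actives have a fitted effect of over 55% in size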
M-phase phosphoprotein 8 (Homo sapiens), sequence (Q99549 whole entry, looked up): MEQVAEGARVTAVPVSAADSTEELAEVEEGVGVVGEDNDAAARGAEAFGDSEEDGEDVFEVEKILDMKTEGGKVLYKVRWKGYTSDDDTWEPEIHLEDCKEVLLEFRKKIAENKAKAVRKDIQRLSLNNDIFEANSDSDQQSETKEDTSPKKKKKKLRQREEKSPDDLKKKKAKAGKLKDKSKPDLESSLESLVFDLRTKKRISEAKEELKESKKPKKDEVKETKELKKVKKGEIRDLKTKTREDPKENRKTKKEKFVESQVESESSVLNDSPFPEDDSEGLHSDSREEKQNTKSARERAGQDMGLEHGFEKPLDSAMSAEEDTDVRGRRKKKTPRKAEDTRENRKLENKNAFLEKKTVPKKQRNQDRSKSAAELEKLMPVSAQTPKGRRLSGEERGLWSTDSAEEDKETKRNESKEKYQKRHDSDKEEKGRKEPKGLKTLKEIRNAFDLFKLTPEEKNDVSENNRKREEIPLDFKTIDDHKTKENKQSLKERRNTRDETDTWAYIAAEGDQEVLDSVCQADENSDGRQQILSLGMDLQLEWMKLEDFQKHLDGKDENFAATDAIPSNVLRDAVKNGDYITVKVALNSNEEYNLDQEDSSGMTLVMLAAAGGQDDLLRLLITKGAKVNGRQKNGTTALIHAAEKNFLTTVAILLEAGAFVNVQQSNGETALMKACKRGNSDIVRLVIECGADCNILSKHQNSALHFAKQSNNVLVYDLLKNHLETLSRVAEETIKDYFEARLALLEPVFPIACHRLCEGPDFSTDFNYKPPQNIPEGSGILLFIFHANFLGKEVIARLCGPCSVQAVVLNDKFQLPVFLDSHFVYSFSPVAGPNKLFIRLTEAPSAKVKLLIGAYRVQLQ
Outline: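 50 nM MPP8 + 50 nM b-H3K9me3 peptide, PBS pH 7.4/0.01% Tween-20, 30 min RT; + cpd 30 min RT; + AlphaScreen donor/Ni-chelate acceptor beads 10 ug/mL final, 30 min dark; luminescence read.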

[16] = target: Thyrotropin receptor (Homo sapiens) (UniProt P16473); test: qHTS Assay for Antagonists of the Thyroid Stimulating Hormone Receptor (AID 488980); also: series mostly up to about 58 µM; 0% is about no effect
Thyrotropin receptor (Homo sapiens), sequence (P16473 whole entry, looked up): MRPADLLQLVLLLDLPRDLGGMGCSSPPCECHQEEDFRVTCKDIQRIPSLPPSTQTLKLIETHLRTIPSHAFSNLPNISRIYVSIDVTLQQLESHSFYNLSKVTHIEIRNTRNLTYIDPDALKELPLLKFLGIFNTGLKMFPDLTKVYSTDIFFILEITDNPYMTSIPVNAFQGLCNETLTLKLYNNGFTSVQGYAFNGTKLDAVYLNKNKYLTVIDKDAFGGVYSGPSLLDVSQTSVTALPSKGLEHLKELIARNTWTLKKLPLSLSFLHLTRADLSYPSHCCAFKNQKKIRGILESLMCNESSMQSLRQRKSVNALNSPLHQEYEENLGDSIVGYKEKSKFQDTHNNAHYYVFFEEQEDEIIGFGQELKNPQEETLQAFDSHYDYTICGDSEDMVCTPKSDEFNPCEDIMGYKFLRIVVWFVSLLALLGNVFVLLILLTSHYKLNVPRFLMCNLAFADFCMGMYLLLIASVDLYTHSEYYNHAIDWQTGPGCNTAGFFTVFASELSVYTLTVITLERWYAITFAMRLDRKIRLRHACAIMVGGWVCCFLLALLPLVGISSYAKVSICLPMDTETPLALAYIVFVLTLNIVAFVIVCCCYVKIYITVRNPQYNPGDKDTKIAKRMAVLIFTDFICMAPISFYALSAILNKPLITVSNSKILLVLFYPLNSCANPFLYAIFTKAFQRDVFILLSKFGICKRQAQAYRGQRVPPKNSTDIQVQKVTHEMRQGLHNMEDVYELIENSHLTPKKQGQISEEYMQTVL
Outline: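 Readout is cAMP by HTRF competition between cellular cAMP and cAMP-d2 for a cryptate-labelled antibody. Antagonism was assessed in TSHR-transfected HEK293 cells stimulated with 4 nM TSH (EC80, final) in the presence of RO 20-1724.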

[17] = target: Thyrotropin-releasing hormone receptor (Homo sapiens) (UniProt P34981); test: qHTS for Small Molecule Agonists and Allosteric Enhancers of Human TRH Receptor: Validation Screen for Agonists (AID 493127;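 active = calcium activation more than 3 SD above the typical response in the agonist read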;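 also: intracellular calcium rise by fluo-8 fluorescence before TRH EC20 addition; 0% is about no effect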); settings: TRH receptor agonist cell assay; at 2 µM; stronger effect = higher value
Thyrotropin-releasing hormone receptor (Homo sapiens), sequence (P34981 whole entry, looked up): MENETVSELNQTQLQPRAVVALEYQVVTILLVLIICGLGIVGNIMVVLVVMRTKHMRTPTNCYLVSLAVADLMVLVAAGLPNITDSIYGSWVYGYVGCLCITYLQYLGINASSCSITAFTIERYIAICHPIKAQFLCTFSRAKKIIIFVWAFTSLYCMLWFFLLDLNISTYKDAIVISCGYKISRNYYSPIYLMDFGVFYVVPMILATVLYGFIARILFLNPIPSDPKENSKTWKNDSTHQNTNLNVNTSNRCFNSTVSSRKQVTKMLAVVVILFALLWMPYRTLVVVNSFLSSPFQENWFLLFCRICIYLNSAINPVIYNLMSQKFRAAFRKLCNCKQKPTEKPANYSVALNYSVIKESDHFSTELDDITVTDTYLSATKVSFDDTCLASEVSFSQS
Outline: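 Compounds are added by online pintool to dye-loaded TRHR cells while fluorescence is recorded every second. A rise in calcium signal during the agonist read marks activation; a later 10 nM TRH addition (EC20) serves the separate enhancer mode.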

[18] = target: Galactokinase (Homo sapiens) (UniProt P51570); test: qHTS Validation Assay for Inhibitors of Human Galactokinase (GALK) (AID 493189); also: 0% is about no effect
Galactokinase (Homo sapiens), sequence (P51570 whole entry, looked up): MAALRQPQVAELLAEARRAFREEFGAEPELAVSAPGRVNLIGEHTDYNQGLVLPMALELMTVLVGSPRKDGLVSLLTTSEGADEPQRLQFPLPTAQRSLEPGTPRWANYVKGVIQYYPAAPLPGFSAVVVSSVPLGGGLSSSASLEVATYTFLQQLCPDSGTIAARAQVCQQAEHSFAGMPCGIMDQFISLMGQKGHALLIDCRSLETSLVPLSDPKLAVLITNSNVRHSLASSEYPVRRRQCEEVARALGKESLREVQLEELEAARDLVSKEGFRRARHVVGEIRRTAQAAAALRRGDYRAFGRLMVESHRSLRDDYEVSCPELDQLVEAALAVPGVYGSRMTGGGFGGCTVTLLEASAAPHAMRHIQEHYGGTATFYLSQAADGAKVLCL
Outline: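 5 nM GALK / 100 uM galactose / 35 uM ATP, 20 mM HEPES pH8.0, 5 mM MgCl2, 60 mM NaCl, 1 mM DTT, 0.01% BSA (final). RT 1 h; Kinase-Glo Plus luminescence.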

[19] = Validation screen for small molecules that induce DNA re-replication in SW480 colon adenocarcinoma cells (AID 504364); also: 0% is about no effect
Outline: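 Image-based qHTS: compounds were incubated with SW480 cells for 48 hr, nuclei stained with Hoechst, and per-nucleus fluorescence intensity scanned to flag cells with excess DNA content.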

[20] = target: DNA dC->dU-editing enzyme APOBEC-3G (Homo sapiens) (UniProt Q9HC16); test: qHTS for inhibitors of Vif-A3G interactions: Validation (AID 588379); also: 0% is about no effect
DNA dC->dU-editing enzyme APOBEC-3G (Homo sapiens), sequence (Q9HC16 whole entry, looked up): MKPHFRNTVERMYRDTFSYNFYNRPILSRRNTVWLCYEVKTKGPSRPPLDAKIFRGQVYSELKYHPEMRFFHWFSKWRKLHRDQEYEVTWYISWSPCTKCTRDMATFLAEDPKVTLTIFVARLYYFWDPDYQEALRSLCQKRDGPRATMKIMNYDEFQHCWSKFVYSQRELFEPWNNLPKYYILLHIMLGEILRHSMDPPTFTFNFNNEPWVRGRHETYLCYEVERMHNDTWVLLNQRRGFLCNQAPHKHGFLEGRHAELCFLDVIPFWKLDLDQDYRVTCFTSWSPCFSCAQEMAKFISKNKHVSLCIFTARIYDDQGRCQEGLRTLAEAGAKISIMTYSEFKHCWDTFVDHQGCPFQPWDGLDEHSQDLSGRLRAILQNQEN
Outline: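 Yellow fluorescence (Ex 488, Em 500-530) of Vif-coexpressing HeLa A3G-eYFP cells, scanned by Acumen cytometer, reports blocked A3G degradation. Cells plated at 700/well overnight at 37 deg C before compound addition, then a further overnight compound incubation at 37 deg C.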

[21] = test system: Zika virus NS2B-NS3 protease; test: Primary screen GU AMC qHTS for Zika virus inhibitors (AID 1347154);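 also: 0% = no-inhibitor control and -100% = no-enzyme control; nearly all actives have a fitted effect of over 70% in size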
Outline: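 Fluorogenic AMC-substrate cleavage by noncovalent NS2B-NS3 protease complex (25 nM, pH 8.0 Tris buffer with Tween 20) followed for 15 minutes at room temperature (~20% conversion). Percent inhibition from ex340/em450 signal change, fitted by 4-parameter Hill equation.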

[22] = Primary qHTS for small molecule stabilizers of the endoplasmic reticulum resident proteome: Secreted ER Calcium Modulated Protein (SERCaMP) assay (AID 1508630); also: % is scaled to controls: 0 for no effect and ±100 for the full control effect
Outline: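 The SH-SY5Y reporter protocol was run at 3 concentrations up to 38.3 uM (primary) or 11 concentrations (follow-up): 16 h compound, 100 nM thapsigargin for 4 h, then extracellular luciferase luminescence.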

O=C(O)c1cc(=O)c2ccc(Cl)cc2[nH]1
inactive: Potency [1] | Potency [2] | Potency [3] | Potency [4] | Potency [5] | Potency [6] | Potency [7] | Potency [8] | Potency [9] | outcome [10] | outcome [11] | Potency [12] | Potency [13] | Potency [14] | Potency [15] | outcome [16] | activation [17] 1.31% | outcome [18] | outcome [19] | Potency [20] | Potency [21] | Potency [22]
